Results as given in ChEMBL document CHEMBL1961873, “Compounds: GSK PKIS; Assays: Nanosyn kinase panel” (2012).

Key:
[1] = biological target: Serine/threonine-protein kinase pim-2 (Homo sapiens) (UniProt Q9P1W9); settings: at 1 µM;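 note: each value is a mean of the inhibition measurements against the kinase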
[2] = biological target: Serine/threonine-protein kinase pim-3 (Homo sapiens) (UniProt Q86V86); settings: at 0.1 µM
[3] = biological target: Serine/threonine-protein kinase pim-3 (Homo sapiens) (UniProt Q86V86); settings: at 1 µM
[4] = biological target: T1, MAP kinase-activated protein kinase 5 (Homo sapiens) (UniProt Q8IW41); settings: at 0.1 µM
T1 sequence (whole entry): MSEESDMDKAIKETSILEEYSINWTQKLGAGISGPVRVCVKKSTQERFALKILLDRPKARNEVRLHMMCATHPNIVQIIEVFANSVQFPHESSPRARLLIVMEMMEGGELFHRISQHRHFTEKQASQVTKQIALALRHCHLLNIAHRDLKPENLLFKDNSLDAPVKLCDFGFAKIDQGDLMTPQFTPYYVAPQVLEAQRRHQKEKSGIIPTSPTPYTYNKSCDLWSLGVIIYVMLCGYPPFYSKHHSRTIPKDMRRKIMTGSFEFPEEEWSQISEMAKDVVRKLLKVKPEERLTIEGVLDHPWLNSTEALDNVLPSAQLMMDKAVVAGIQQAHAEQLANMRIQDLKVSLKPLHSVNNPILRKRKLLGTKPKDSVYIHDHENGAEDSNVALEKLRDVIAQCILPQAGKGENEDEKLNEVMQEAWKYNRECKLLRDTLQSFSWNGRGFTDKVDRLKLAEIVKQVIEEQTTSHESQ

[5] = biological target: T1, MAP kinase-activated protein kinase 5 (Homo sapiens); settings: at 1 µM
[6] = biological target: Serine/threonine-protein kinase SIK1 (Homo sapiens) (UniProt P57059); settings: at 0.1 µM
[7] = biological target: Serine/threonine-protein kinase SIK1 (Homo sapiens) (UniProt P57059); settings: at 1 µM
[8] = biological target: Serine/threonine-protein kinase SIK2 (Homo sapiens) (UniProt Q9H0K1); settings: at 0.1 µM
[9] = biological target: Serine/threonine-protein kinase SIK2 (Homo sapiens) (UniProt Q9H0K1); settings: at 1 µM
[10] = biological target: T2, Serine/threonine-protein kinase TBK1 (Homo sapiens) (UniProt Q9UHD2); settings: at 0.1 µM
T2 sequence (whole entry): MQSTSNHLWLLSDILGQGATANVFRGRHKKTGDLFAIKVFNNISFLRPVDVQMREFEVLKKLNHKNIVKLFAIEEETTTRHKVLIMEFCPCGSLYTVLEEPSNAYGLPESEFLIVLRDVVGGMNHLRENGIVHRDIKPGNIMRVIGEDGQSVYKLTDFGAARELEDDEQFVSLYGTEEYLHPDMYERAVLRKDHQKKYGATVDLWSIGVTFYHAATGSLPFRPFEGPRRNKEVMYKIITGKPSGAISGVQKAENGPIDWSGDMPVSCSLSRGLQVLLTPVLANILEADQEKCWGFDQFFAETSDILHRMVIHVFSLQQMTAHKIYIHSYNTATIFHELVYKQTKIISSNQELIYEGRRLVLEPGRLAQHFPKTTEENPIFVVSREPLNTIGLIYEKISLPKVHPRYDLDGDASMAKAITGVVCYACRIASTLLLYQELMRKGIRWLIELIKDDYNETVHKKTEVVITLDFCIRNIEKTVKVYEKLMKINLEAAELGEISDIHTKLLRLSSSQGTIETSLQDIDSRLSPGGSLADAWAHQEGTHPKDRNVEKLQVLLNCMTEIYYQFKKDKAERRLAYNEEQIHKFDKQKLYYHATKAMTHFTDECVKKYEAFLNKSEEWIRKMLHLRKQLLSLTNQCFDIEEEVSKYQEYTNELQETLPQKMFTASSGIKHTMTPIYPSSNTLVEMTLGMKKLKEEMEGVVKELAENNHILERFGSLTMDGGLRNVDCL

[11] = biological target: T2, Serine/threonine-protein kinase TBK1 (Homo sapiens); settings: at 1 µM
[12] = biological target: T3, Testis-specific serine/threonine-protein kinase 1 (Homo sapiens) (UniProt Q9BXA7); settings: at 0.1 µM
T3 sequence (whole entry): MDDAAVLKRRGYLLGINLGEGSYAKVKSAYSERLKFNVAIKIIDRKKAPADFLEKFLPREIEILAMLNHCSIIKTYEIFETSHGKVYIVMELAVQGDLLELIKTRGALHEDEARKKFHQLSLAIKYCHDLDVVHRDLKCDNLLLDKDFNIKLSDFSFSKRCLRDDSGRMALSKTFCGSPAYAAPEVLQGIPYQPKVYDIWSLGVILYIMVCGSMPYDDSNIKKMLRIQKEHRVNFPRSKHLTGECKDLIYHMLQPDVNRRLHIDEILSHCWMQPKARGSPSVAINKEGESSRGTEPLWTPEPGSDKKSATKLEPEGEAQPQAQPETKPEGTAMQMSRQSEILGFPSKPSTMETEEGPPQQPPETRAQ

[13] = biological target: T3, Testis-specific serine/threonine-protein kinase 1 (Homo sapiens); settings: at 1 µM
[14] = biological target: T4, Testis-specific serine/threonine-protein kinase 2 (Homo sapiens) (UniProt Q96PF2); settings: at 0.1 µM
T4 sequence (whole entry): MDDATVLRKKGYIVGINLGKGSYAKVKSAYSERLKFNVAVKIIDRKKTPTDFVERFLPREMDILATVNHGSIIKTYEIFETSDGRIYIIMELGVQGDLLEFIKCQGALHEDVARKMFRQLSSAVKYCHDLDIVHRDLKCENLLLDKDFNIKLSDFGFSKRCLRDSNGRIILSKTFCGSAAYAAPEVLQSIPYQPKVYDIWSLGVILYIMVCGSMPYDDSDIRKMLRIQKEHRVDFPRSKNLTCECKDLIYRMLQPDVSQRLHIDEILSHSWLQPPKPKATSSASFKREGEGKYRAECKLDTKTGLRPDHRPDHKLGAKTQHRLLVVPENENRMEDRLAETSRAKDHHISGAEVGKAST

[15] = biological target: T4, Testis-specific serine/threonine-protein kinase 2 (Homo sapiens); settings: at 1 µM
[16] = biological target: Casein kinase I isoform alpha (Homo sapiens) (UniProt P48729); settings: at 0.1 µM
[17] = biological target: Casein kinase I isoform alpha (Homo sapiens) (UniProt P48729); settings: at 1 µM
[18] = biological target: Casein kinase I isoform gamma-1 (Homo sapiens) (UniProt Q9HCP0); settings: at 0.1 µM
[19] = biological target: Casein kinase I isoform gamma-1 (Homo sapiens) (UniProt Q9HCP0); settings: at 1 µM
[20] = biological target: Casein kinase I isoform gamma-2 (Homo sapiens) (UniProt P78368); settings: at 0.1 µM;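 note: values are mean inhibition figures reported as part of the GSK PKIS dataset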
Chain of Casein kinase I isoform gamma-2 (Homo sapiens) (P78368 whole entry, looked up, canonical isoform): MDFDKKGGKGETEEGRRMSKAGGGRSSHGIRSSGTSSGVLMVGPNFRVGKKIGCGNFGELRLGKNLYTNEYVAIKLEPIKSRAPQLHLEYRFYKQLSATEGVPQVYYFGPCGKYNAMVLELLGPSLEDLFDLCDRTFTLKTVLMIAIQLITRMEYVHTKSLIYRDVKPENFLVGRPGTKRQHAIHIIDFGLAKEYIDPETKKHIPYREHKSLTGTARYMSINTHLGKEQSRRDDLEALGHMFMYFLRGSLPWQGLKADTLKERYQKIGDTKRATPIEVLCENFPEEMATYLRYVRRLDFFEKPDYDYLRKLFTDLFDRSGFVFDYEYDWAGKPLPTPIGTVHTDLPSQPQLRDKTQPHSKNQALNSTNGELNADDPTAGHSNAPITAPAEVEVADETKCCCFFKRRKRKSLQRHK

Chain of Serine/threonine-protein kinase SIK2 (Homo sapiens) (Q9H0K1 whole entry, looked up): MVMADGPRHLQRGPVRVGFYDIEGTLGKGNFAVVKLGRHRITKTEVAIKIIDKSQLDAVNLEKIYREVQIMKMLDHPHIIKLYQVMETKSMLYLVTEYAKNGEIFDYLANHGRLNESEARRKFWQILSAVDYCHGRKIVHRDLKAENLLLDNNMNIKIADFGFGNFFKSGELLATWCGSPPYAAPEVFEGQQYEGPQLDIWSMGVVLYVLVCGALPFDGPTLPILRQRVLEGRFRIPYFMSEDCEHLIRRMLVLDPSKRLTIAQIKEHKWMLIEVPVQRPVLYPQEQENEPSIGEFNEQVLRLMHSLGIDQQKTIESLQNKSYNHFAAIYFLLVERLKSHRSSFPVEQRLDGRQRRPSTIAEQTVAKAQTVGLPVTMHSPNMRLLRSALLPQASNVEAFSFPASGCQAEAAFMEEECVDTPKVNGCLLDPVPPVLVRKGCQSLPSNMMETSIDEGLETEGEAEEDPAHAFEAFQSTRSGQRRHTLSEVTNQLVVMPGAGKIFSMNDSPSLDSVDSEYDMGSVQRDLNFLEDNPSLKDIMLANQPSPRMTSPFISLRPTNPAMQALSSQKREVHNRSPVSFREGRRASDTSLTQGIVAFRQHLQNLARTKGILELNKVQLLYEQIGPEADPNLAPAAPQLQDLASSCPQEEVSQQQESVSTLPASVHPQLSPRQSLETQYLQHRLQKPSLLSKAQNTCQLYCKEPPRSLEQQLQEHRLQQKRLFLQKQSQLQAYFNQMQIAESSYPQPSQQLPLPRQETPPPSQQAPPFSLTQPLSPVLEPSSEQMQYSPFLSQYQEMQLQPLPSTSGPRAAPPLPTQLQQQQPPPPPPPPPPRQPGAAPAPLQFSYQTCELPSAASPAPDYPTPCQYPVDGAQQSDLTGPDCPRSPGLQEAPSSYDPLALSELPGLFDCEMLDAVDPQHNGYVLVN
Chain of Serine/threonine-protein kinase pim-2 (Homo sapiens) (Q9P1W9 whole entry, looked up): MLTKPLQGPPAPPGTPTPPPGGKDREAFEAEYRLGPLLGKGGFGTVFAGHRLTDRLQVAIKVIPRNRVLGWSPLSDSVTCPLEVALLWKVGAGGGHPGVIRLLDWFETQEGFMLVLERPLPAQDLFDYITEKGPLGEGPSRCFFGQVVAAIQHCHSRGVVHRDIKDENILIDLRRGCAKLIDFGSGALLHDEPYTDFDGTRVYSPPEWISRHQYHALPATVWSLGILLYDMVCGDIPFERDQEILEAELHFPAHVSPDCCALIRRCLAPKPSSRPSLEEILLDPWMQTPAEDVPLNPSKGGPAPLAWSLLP
Chain of Casein kinase I isoform alpha (Homo sapiens) (P48729 2-337 limits assumed): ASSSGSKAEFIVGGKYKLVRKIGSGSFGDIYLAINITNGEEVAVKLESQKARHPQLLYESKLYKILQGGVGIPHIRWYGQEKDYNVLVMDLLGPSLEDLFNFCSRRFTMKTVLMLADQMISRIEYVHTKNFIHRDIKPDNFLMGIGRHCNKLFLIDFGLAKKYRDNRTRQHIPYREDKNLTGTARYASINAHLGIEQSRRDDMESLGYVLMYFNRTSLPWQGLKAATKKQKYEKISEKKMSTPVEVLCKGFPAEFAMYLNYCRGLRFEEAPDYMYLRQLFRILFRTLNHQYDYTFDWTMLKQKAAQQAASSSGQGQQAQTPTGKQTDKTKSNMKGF
Chain of Casein kinase I isoform gamma-1 (Homo sapiens) (Q9HCP0 whole entry, looked up, canonical isoform): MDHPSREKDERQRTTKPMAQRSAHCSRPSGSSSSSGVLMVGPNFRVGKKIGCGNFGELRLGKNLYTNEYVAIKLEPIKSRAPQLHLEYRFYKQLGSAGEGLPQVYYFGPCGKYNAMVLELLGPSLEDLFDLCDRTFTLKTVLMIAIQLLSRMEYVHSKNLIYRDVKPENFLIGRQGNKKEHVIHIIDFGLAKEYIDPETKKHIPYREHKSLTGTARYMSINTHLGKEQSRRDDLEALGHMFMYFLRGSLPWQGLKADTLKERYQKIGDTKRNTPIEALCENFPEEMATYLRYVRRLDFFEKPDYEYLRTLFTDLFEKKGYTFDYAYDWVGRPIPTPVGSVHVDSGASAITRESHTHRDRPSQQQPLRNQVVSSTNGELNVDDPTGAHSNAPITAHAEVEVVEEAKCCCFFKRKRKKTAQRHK
Chain of Serine/threonine-protein kinase SIK1 (Homo sapiens) (P57059 whole entry): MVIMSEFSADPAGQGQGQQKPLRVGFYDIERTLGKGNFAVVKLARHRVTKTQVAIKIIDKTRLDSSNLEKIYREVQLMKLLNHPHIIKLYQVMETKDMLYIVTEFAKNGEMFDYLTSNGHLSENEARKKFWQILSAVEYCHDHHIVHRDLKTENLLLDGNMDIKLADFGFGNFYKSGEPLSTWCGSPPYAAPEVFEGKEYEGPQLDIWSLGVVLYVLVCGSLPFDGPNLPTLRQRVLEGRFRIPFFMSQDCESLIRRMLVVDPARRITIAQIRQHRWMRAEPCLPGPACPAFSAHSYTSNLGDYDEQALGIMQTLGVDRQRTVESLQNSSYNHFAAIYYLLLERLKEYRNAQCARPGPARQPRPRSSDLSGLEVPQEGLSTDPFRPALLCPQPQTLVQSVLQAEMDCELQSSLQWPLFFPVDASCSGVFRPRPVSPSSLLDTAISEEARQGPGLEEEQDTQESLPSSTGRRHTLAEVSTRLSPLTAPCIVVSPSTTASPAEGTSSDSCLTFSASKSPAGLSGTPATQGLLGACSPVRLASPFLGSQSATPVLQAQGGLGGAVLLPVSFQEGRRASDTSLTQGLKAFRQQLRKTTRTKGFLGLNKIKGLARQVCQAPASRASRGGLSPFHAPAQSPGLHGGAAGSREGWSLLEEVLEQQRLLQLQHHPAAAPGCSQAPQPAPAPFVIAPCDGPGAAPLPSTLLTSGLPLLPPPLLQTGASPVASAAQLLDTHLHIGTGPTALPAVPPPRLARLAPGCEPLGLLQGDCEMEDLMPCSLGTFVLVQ

Row | SMILES | inhibition [1] [%] | inhibition [2] [%] | inhibition [3] [%] | inhibition [4] [%] | inhibition [5] [%] | inhibition [6] [%] | inhibition [7] [%] | inhibition [8] [%] | inhibition [9] [%] | inhibition [10] [%] | inhibition [11] [%] | inhibition [12] [%] | inhibition [13] [%] | inhibition [14] [%] | inhibition [15] [%] | inhibition [16] [%] | inhibition [17] [%] | inhibition [18] [%] | inhibition [19] [%] | inhibition [20] [%]
1 | O=C1Nc2ccccc2/C1=C1\CCc2cc(O)ccc21 | 1.46 | -1.28 | 3.83 | 1.7 | 2.07 | 2.74 | 18.1 | 5.12 | 21 | 1.68 | 13 | 3.88 | 6.96 | 1.83 | 2.14 | 4.95 | 9.64 | 5 | 6.41 | 3.27
2 | COc1ccc(Nc2ncc(-c3ccccc3)o2)cc1OC | 1.95 | 0.89 | 1.57 | -0.17 | -1.05 | 2.55 | 28.9 | 1.69 | 39 | -0.12 | 10.7 | 0.54 | 1.75 | 0.12 | 0.02 | 3.39 | 6.61 | 0.83 | 3.24 | 0.28
3 | CCn1c(-c2nonc2N)nc2cncc(C(=O)NCCNC)c21 | 18.8 | 26.3 | 69.3 | 1.39 | 1.58 | 3.17 | 9.07 | 2.51 | 6.02 | 4.08 | 9.32 | 7.08 | 32.1 | 2.36 | 1.74 | 4.37 | 4.77 | 4.39 | 5.89 | 3.81
4 | N#Cc1cccc(Nc2ncc(-c3ccccc3)o2)c1 | 0.47 | 0.1 | 2.79 | 1.22 | 2.58 | 1.14 | 4 | 1.76 | 4.74 | 1.05 | 3.86 | 3.9 | 5.55 | 2.41 | 4.88 | 1.55 | 0.38 | 1.61 | 3.03 | 1.82
5 | COc1cc(N2CCN(C(C)C)CC2)ccc1Nc1nc(Nc2cccc(F)c2C(=O)O)c2cc[nH]c2n1 | 0.53 | 1 | 5.92 | 1.35 | 2.28 | 2.77 | 7.48 | 5.27 | 4.22 | 4.45 | 6.19 | 21.1 | 70.9 | 9.88 | 49.2 | 6.82 | 7.9 | 3.56 | 5.73 | 2.68
6 | CNC(=O)c1ncccc1Nc1nc(Nc2cc3c(cc2OC)CCCN3C(=O)CN(C)C)nc2[nH]ccc12 | 5.43 | 2.42 | 22.6 | 0.95 | 0.65 | 4.63 | 6.54 | 3.05 | 0.1 | 5.66 | 26.1 | 85.5 | 93.9 | 31 | 73.2 | 1.15 | 6.71 | 4.96 | 8.09 | 2.28
7 | COc1cc(N2CCN(C(C)C)CC2)ccc1Nc1nc(Nc2cccc3ncccc23)c2cc[nH]c2n1 | 0.36 | -0.71 | 0.17 | 0.21 | -0.62 | -2.95 | 0.48 | -4.22 | 3.12 | -0.11 | 0.59 | 5.22 | 31.2 | 0.31 | 11.3 | -0.03 | 2.43 | -1.03 | -0.55 | -1.25
8 | CN(c1ccc(NC(=O)NCCN2CCOCC2)cc1)c1ccnc(Nc2ccc(CS(C)(=O)=O)cc2)n1 | 0.65 | 0.45 | 2 | 1.83 | 3.14 | 2.8 | 17.4 | 9.27 | 11.2 | 1.55 | 4.49 | 4.48 | 5.87 | 4.78 | 3.15 | 1.71 | 2.52 | 2.63 | 3.24 | 3.34
9 | CS(=O)(=O)CCNCc1ccc(-c2ccc3ncnc(Nc4ccc(OCc5cccc(C(F)(F)F)c5)cc4)c3c2)o1 | -0.48 | 1.17 | 4.36 | 1.34 | 1.44 | 1.69 | 7.19 | 6.4 | 8 | 3.15 | 6.44 | 5.83 | 4.35 | 2.31 | 2.41 | 5.05 | 6.4 | 3.46 | 4.57 | 3.14
10 | COc1ccc2ncn(-c3cc(O[C@H](C)c4ccccc4C(F)(F)F)c(C(N)=O)s3)c2c1 | 0.75 | 1.24 | 7.53 | -0.11 | -0.07 | -1.94 | 15.9 | 4.06 | 5.38 | 1.28 | -0.87 | 1.48 | 1.53 | -0.29 | 0.97 | 0.31 | 2.23 | -1.06 | -0.1 | -0.92
11 | FC(F)(F)CNc1nccc(-c2cnn3ncccc23)n1 | 1.1 | -0.3 | 1.93 | 1.14 | 0.15 | 2.46 | 1.86 | -0.9 | 0.27 | 1.42 | 0.21 | 3.33 | 2.64 | -0.54 | -0.28 | 3.2 | 23.5 | 2.54 | 6.11 | 3.35
12 | O=C(O[C@H]1CN[C@H](C#Cc2cc3ncnc(Nc4ccc(OCc5cccc(F)c5)c(Cl)c4)c3s2)C1)N1CCOCC1 | 0.28 | 0.37 | 1.35 | 2.46 | 4.32 | 2.74 | 9.18 | 8.56 | 11.1 | 1.96 | 2.81 | 4.44 | 7.27 | 3.43 | 5.27 | 2.97 | 4.43 | 4.56 | 5.41 | 4.99
13 | CC1=C(C(=O)Nc2ccc3[nH]ncc3c2)C(c2ccc(F)cc2)N=C(c2ccc(C(F)(F)F)nc2)N1 (stereo not given) | 0.66 | 0.08 | -1.05 | 0.55 | 0.22 | 4.91 | 4.39 | 2.09 | 4.41 | -0.16 | 2.03 | 1.72 | -0.03 | 0.88 | -1.54 | 0.89 | 2.81 | 3.19 | 2.72 | 0.59
